The supplement of paper PMC11732987, “Enantioselective OTUD7B fragment discovery through chemoproteomics screening and high-throughput optimisation” (Communications Chemistry, 2025)

Assays:
Experiment in all cases: log2 ratio of Biotin-Ahx-Ub-VS probe labelling (fragment/DMSO); higher = less target engagement (more negative = stronger competition), active = hit call of the paper (q ≤ 0.05, log2 ratio ≤ -1)
Details in all cases: compound concentration: 200 uM; treatment time: 3 h
USP19 = biological target: T1, USP19 (UniProt O94966)
T1 sequence (whole entry): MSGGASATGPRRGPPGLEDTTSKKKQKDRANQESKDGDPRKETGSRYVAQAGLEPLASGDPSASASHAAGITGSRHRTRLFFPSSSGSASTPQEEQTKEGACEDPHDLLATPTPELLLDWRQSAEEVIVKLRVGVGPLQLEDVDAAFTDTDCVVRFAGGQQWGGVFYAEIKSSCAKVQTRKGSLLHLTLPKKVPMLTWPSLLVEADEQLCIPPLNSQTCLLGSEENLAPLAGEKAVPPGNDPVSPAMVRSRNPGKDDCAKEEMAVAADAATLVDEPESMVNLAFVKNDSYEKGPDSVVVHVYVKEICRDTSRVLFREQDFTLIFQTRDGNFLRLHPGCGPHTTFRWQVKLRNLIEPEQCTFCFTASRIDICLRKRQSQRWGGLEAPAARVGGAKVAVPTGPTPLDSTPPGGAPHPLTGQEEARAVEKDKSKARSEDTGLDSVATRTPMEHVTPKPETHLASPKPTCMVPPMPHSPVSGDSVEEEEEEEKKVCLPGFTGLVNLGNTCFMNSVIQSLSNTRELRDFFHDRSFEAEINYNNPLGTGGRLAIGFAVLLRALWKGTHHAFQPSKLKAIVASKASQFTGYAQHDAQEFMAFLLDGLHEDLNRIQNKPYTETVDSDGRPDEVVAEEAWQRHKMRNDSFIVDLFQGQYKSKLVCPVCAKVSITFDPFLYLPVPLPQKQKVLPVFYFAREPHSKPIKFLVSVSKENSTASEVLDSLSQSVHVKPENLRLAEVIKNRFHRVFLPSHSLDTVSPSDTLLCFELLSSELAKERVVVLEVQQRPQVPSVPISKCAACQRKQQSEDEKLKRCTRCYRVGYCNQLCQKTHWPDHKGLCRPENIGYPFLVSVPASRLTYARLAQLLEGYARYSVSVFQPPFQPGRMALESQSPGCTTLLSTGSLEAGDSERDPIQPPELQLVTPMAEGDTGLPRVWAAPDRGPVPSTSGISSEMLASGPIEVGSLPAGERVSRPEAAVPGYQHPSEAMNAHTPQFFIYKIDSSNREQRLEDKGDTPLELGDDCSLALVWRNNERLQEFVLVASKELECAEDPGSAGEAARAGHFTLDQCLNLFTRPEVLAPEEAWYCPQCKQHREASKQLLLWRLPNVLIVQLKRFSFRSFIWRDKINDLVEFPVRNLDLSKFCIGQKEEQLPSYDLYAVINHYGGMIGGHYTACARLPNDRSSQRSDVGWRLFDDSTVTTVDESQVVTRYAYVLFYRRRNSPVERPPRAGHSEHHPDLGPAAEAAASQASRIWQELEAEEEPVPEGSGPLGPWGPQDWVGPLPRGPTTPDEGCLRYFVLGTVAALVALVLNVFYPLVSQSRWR
Procedure, shortened: (§1)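 The table lists average log2 ratios of fragment over vehicle, from an unpaired t-test on global-median-normalised Spectronaut label-free quantities. Proteins with ≥2 unique peptides were used. Samples were HEK293T lysate (495 µg) treated in triplicate with fragment at 200 µM or vehicle for 3 h, then with Biotin-Ahx-Ub-VS (0.5 µM final) for 1 h, with labelled DUBs NeutrAvidin-enriched and run by diaPASEF LC-MS/MS.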

USP22 = biological target: T2, USP22 (UniProt Q9UPT9)
T2 sequence (whole entry): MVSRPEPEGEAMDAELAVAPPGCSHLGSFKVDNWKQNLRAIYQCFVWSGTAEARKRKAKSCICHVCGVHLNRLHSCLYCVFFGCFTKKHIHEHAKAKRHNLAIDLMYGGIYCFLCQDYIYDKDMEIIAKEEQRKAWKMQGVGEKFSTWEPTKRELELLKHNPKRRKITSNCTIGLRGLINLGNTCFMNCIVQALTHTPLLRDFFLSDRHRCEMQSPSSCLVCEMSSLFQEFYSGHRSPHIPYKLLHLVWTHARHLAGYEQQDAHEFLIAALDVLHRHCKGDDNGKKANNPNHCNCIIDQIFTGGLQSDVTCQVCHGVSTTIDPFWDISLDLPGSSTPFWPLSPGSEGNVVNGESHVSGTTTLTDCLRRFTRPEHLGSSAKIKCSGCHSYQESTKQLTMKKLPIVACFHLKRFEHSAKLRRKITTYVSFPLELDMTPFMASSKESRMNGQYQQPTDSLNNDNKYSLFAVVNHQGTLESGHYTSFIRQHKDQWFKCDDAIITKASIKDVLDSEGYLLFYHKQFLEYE
Procedure, shortened: as §1

USP24 = USP24 (UniProt Q9UPU5)
Procedure, shortened: as §1

USP25 = biological target: T3, USP25 (UniProt Q9UHP3)
T3 sequence (whole entry): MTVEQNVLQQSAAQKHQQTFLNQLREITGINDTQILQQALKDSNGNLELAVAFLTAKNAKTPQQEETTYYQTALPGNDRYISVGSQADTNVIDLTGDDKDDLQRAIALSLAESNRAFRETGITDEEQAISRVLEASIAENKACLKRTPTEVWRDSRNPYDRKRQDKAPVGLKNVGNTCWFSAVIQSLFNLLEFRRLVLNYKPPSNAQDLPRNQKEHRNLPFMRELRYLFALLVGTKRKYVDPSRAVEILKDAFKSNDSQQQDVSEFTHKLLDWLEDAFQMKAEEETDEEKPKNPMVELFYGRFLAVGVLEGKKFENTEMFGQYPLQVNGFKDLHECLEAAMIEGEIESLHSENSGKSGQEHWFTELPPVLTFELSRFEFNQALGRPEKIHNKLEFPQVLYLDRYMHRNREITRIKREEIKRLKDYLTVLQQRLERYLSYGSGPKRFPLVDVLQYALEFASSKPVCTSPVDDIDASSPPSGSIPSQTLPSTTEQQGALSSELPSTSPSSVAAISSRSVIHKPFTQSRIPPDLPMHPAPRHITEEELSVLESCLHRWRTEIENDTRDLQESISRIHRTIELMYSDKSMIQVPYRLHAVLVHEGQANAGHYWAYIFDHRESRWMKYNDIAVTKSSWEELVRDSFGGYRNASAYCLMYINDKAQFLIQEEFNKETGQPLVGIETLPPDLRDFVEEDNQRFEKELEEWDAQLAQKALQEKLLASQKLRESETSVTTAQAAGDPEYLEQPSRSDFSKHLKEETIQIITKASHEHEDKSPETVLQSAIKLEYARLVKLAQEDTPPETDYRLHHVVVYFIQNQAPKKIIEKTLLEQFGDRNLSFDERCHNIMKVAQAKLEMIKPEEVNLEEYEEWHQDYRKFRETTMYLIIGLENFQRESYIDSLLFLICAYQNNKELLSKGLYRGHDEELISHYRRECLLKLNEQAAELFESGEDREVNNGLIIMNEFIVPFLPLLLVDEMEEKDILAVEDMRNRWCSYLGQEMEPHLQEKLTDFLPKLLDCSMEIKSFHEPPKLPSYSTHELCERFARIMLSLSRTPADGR
Procedure, shortened: as §1

USP28 = biological target: T4, USP28 (UniProt Q96RU2)
T4 sequence (whole entry): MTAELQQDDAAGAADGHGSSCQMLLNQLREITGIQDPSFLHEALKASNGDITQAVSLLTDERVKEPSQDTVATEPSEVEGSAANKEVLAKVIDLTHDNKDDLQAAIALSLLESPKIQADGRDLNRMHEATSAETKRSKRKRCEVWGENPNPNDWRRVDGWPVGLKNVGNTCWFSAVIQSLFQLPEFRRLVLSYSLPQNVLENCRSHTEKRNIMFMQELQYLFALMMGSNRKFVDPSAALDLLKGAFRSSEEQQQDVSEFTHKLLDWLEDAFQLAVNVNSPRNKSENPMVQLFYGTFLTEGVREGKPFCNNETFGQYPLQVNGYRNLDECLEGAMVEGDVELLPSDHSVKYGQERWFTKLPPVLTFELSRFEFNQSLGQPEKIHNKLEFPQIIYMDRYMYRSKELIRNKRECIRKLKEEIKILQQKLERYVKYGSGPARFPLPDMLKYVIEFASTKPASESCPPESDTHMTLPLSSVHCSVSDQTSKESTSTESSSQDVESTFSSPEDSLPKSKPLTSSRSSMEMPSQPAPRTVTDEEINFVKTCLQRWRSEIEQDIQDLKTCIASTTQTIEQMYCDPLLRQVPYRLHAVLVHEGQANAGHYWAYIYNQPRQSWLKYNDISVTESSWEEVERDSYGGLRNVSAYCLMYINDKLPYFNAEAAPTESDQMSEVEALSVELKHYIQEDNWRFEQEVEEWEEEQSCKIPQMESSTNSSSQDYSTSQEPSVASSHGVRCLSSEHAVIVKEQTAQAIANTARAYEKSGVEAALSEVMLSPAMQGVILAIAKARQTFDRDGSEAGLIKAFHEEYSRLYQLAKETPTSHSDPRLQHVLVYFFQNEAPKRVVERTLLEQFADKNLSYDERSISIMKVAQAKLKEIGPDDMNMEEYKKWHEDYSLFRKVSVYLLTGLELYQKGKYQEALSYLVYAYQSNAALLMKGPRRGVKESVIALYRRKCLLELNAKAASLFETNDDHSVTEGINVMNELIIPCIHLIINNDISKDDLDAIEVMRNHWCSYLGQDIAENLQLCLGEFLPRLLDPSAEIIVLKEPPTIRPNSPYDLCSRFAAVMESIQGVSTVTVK
Procedure, shortened: as §1

Measured: log2 ratio of Biotin-Ahx-Ub-VS probe labelling

Sequence of USP24 (Q9UPU5 whole entry): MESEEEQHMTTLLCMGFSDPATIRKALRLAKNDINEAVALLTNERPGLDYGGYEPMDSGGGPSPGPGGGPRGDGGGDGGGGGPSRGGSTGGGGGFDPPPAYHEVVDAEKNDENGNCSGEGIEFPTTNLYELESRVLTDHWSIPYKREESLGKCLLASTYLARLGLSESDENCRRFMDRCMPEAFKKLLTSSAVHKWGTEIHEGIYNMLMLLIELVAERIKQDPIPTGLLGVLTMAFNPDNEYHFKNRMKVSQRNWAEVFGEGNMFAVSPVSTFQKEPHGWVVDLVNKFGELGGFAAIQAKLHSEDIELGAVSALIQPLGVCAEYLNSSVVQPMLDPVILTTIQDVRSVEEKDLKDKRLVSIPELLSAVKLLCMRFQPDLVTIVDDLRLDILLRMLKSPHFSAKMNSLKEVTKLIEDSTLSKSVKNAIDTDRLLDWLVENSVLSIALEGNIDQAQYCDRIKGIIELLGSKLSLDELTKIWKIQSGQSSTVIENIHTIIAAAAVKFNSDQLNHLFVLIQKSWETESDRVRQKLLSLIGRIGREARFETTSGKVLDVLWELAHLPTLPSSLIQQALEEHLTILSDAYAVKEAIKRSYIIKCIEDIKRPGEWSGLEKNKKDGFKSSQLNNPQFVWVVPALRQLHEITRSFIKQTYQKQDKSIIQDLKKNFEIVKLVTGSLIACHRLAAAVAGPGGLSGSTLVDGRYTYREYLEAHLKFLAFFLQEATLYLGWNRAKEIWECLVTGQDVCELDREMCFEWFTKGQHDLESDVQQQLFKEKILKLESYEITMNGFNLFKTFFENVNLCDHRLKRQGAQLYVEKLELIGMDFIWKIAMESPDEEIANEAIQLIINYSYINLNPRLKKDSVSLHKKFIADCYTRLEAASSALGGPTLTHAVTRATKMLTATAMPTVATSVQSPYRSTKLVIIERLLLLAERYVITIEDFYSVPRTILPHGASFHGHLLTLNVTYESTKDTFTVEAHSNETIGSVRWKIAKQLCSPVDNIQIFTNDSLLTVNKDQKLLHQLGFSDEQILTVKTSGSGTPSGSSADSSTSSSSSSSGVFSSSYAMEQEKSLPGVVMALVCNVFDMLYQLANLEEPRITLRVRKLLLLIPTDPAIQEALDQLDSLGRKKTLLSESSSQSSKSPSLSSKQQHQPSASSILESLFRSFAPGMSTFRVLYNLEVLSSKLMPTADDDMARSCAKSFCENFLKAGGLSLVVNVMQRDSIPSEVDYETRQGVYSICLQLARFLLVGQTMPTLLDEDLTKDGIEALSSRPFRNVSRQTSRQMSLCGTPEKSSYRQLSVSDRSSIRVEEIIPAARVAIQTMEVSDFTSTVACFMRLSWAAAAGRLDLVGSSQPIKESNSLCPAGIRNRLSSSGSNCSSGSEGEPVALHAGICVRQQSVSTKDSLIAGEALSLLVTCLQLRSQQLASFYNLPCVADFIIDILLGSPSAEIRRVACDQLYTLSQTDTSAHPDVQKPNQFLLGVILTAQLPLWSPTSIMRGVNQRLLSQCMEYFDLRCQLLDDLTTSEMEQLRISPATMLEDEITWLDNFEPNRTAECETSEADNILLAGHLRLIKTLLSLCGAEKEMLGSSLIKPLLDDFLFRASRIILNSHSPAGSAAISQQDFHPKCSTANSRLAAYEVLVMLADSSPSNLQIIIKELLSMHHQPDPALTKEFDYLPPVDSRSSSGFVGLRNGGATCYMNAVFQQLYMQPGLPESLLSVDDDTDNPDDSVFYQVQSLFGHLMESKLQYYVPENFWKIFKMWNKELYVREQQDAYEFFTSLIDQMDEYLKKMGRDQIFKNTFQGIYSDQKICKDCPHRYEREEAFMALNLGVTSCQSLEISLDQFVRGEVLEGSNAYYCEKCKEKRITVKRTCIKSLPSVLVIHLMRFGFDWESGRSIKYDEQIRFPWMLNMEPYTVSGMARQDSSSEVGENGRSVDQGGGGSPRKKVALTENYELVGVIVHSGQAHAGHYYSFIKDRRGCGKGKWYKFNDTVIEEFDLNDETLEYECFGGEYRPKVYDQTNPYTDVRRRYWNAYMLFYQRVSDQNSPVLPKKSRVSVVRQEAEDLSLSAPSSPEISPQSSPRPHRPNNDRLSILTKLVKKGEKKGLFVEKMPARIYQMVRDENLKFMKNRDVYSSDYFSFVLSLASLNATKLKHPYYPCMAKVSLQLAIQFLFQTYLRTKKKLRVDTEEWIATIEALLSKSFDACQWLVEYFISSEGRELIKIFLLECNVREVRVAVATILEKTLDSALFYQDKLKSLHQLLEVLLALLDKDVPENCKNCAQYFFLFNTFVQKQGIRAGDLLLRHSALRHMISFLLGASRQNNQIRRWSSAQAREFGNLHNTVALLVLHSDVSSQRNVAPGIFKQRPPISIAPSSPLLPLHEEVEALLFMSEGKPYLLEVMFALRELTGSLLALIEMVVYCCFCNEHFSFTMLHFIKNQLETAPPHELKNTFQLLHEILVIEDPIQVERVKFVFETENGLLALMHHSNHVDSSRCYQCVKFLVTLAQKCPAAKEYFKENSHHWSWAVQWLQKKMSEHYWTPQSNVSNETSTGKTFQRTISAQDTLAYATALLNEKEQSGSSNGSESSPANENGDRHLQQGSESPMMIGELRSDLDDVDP

CC(NC(=O)CCl)c1noc(Cc2ccccc2)n1 (stereo not given)
inactive: USP19 -0.307 | USP22 -0.322 | USP24 -0.498 | USP25 -0.593 | USP28 -0.789
